assay: binders of probe aFSTL3 on microarray, primary screen, stem cell growth factor project, biochemical, small-molecule microarray, fluorescence 635/667 (AID 1064); conditions: higher = more signal;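 further: measures binding of the biotinylated anti-FSTL3 antibody to printed compounds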

For `CN(C)CCCC[C@@H]1NC(=O)[C@@H]2C[C@H](C(=O)NCCCCCN)[C@H](c3ccc(O)cc3)N2C1=O`, which composite z-score is on record?
Its composite z-score is 0.591.

With `O=C(NCC(O)CO)[C@@]1(Cc2ccccc2)COC(c2ccc(OCCCO)cc2)=N1` (some centres not stated) as the compound, how does the composite z-score read?
The composite z-score was 0.213.

Which composite z-score does the source give for `CCOC(=O)N1C(c2ccc(OCCCO)cc2)=NC(C(=O)OC)N1C(=O)OCC` (configuration not stated) here?
Its composite z-score is -0.243.

With `CO[C@H]1O[C@H](CO)[C@@H](OC(=O)Nc2cccc(F)c2)[C@H](OC(=O)Nc2ccccc2-c2ccccc2)[C@@H]1OC(=O)Nc1ccccc1-c1ccccc1` as the compound, how does the composite z-score read?
Its composite z-score is -0.217.

For `O=C1OCC=C[C@H]2OC34C=CCN(c5ccc6ccccc6c5)C(=O)[C@H]3N(CCO)C(=O)[C@@H]4[C@@H]12` (some centres not stated), which composite z-score is on record?
Its composite z-score is 0.982.

With `COc1cc2c(cc1O)C(c1ccc(CN3CCCC3)cc1)N(Cc1sc3ccccc3c1Cl)CC2` (configuration not stated) as the compound, how does the composite z-score read?
Its composite z-score is 0.719.

Which composite z-score does the source give for `O=C1OCC=C[C@H]2OC34C=CCN(c5ccc(Cl)cc5)C(=O)[C@H]3N(CCCO)C(=O)[C@@H]4[C@@H]12` (some centres not stated) here?
Its composite z-score is 0.768.

With `NC(=O)[C@@]1(CCS(=O)(=O)c2ccccc2)N=C(c2ccc(OCCCO)cc2)O[C@H]1c1ccccc1` as the compound, how does the composite z-score read?
The composite z-score was 0.287.

With `CC(=O)NCCCC[C@@H]1NC(=O)[C@@H]2C[C@H](C(=O)NCc3ccc(F)cc3)[C@H](c3ccc(O)cc3)N2C1=O` as the compound, how does the composite z-score read?
Its composite z-score is 0.114.

With `O=C1OCCC=C[C@H]2OC34C=CCN(c5ccc6ccccc6c5)C(=O)[C@H]3N(CCCCCCO)C(=O)[C@@H]4C12` (some centres not stated) as the compound, how does the composite z-score read?
The composite z-score was 0.366.

For `Cc1ccc(F)cc1S(=O)(=O)N[C@@H]1CCN(Cc2ccc(C(F)(F)F)cc2)C1`, which composite z-score is on record?
The composite z-score was -0.234.

With `CC(C)NC(=O)[C@@]1(c2ccc([N+](=O)[O-])cc2)CC(=O)N(C(C)C)[C@@H]1c1ccc(CO)cc1` as the compound, how does the composite z-score read?
Its composite z-score is 1.12.

From PubChem BioAssay
